Inconclusive results are not listed. A number with no mark means an inactive call. Activity calls are given as the source filed them. The call rests on the fitted dose curve; in most records, active means well fitted cell-killing curve with a large enough effect in the repeat runs (not every such curve was filed as active); inconclusive means weak or mixed curves, or effect the other way; inactive means no such curve, though single readings can be large or run the other way.
On the % scale 0 is the no-effect control and ±100 the full control effect.

A short description of this assay: qHTS assay to identify small molecule antagonists of the estrogen related receptor signaling pathway with the pleiotropic PPARgamma coactivator (PGC) from Tox21 10K library - cell viability counter screen (AID 1224840). Further: nearly all actives have a fitted effect of over 40% in size. Conditions: PGC/ERR reporter cells viability, CellTiter-Fluor, 17.5 h; series mostly up to 92.4 µM; viability change, negative = cytotoxic: at the top concentration. The text has this:
National Center for Advancing Translational Sciences [NCATS]
NIH Chemical Genomics Center [NCGC]
U.S. Environmental Protection Agency [EPA]
National Institutes of Environmental Health Sciences [NIEHS]
National Toxicology Program [NTP]
U.S. Food and Drug Administration [FDA]
Estrogen related receptors (ERRs), the first orphan nuclear receptors discovered, play an important role in the control of cellular energy metabolism. ERRs are required for high-energy production in response to the environmental challenges. The pleiotropic PPARgamma coactivator (PGC) is a major partner of ERR and a key regulator in energy homeostasis. Together they have been implicated in the etiology of metabolic disorders such as Type 2 diabetes and metabolic syndrome. ERR-alpha was also identified as an adverse marker for breast cancer progression; ERR-alpha-positive tumors have a poor prognosis. To screen and to identify environmental compounds that perturb the ERR and PGC/ERR signaling pathways could provide valuable information for potential therapeutic or preventive measures in the treatment of metabolic disease. To differentiate true PGC/ERR antagonists or agonist from cytotoxic substances, the assay is multiplexed with cell viability assay.
Tox21 Assay Protocol Summary:
The PGC/ERR cells were dispensed at 2,000 cells/5 ul/well in 1536-well white plates using a Multidrop dispenser. After the assay plates were incubated at a 37 C/5% CO2 incubator for 6 hours, 23 nL of compounds dissolved in DMSO, positive and negative controls or DMSO only was transferred to the assay plate by a pin tool. The plates were incubated at 37 C for 17.5 hours. 1 ul/well of CellTiter-Fluor reagent was added into the assay plates using a Flying Reagent Dispenser. After 30-minute incubation at 37 C/5% CO2, the fluorescence intensity in the plates was measured using a ViewLux plate reader.
Background: Quantitative high-throughput screening tests each substance at several concentrations.
In the case of `O=Cc1c(Cl)cccc1Cl`, the “viability change, negative = cytotoxic” value was -2.45%. For the compound `CC1(C)C2=CCCC(C)(C)[C@]23CC[C@H]1C3`, the “viability change, negative = cytotoxic” value is -5.7%. On the same count and under the same terms, the value for `Oc1cc(O)c(Cl)cc1Cl` was -1.83%. On the same count and under the same terms, the value for `CC(=O)Nc1ccc(N)cc1` was -9.44%; that for `O=C(O)Cc1ccc(-c2ccccc2)cc1` was 0.693% [at 42.5 µM]. For the compound `CC(=O)Nc1ccccc1C`, the “viability change, negative = cytotoxic” value was 5.01%. Take `O=C1OCCN1/N=C/c1ccc([N+](=O)[O-])o1`: the “viability change, negative = cytotoxic” value was -1.14% [at 42.5 µM]. Take `CCc1nn(CCCN2CCN(c3cccc(Cl)c3)CC2)c(=O)n1CCOc1ccccc1`: the “viability change, negative = cytotoxic” value is -24.1% [at 42.5 µM].

With `CNC(=O)N(c1ccccc1)c1ccccc1`, the “viability change, negative = cytotoxic” value was 7.21%.

Take `COC(=O)[C@@H]1CC2=CC(=O)CC[C@]2(C)[C@@]23O[C@@H]2C[C@@]2(C)[C@@H](CC[C@@]24CCC(=O)O4)[C@H]13`: the “viability change, negative = cytotoxic” value was 13.7% [at 42.5 µM]. With `Cc1cc(O)c2c(O)c3c(O)cccc3cc2c1`, the “viability change, negative = cytotoxic” value was -10.2% [at 42.5 µM]. On to `O=C(CCCCCCC(=O)Nc1ccccc1)NO`, for which the “viability change, negative = cytotoxic” value is -10.5% [at 42.5 µM]. Consider `O=S(=O)(c1ccccc1)c1ccc(Cl)cc1`, for which the “viability change, negative = cytotoxic” value was -1.09%. The same measure, in the same setting: the value for `CO/N=C1\CN(c2nc3c(cc2F)c(=O)c(C(=O)O)cn3C2CC2)CC1CN` (stereo not given) was -4.81% [at 42.5 µM]; that for `OC(CCCN1CCCCC1)(c1ccccc1)c1ccccc1` was -2.67% [at 42.5 µM]; that for `C[Si]1(C)O[Si](C)(C)O[Si](C)(C)O1` was 14.5%. Still for that read-out and setting: the value for `CCCCCCCCCOC(C)=O` was 5.03%. As for `CC(C)(CCl)c1ccccc1`, the “viability change, negative = cytotoxic” value was -8.65%. In the case of `CCCCCCCC/C=C\CCCCCCCC(=O)OC(CO)CO`, the “viability change, negative = cytotoxic” value was -4.18%. With `CCCCCCCCCCCC[N+](C)(C)CC(=O)[O-]`, the “viability change, negative = cytotoxic” value was -11%.

On to `COCC(O)CO` (stereo not given), for which the “viability change, negative = cytotoxic” value was -3.61%.

Take `N#C/C(=C1/SC[C@@H](c2ccc(Cl)cc2Cl)S1)n1ccnc1`: the “viability change, negative = cytotoxic” value was -13.8% [at 42.5 µM]. As for `CCC1(C)CC(=O)NC1=O` (stereo not given), the “viability change, negative = cytotoxic” value was -2.12% [at 42.5 µM]. Turning to `COc1ccc(C(=O)c2cccc(O)c2)c(OC)c1`, the “viability change, negative = cytotoxic” value was -14.4%. For the compound `Cc1cc(O)c(C(C)C)cc1Cl`, the Potency entry was “inactive”. With `CC(C)CCCCCCOC(=O)CCCCC(=O)OCCCCCCC(C)C`, the “viability change, negative = cytotoxic” value was 4.58%.

Consider `CCOC(=O)c1ccccc1C`, for which the “viability change, negative = cytotoxic” value is -10.4%. As to `CCCCC(CC)CNCC(CC)CCCC` (stereo not given), the “viability change, negative = cytotoxic” value was 12.7%. Turning to `Cc1ccnc2ccccc12`, the “viability change, negative = cytotoxic” value was 1.01%. In the case of `CC(CCO)CCc1ccccc1` (stereo not given), the “viability change, negative = cytotoxic” value is -1.04%. Consider `CN1Cc2cc(C(=O)N3CCC(C4CCNCC4)CC3)ccc2N[C@@H](CC(=O)O)C1=O`, for which the “viability change, negative = cytotoxic” value is 0.637% [at 42.5 µM]. `Nc1nc(Cl)nc2c1ncn2[C@@H]1O[C@H](CO)[C@@H](O)[C@@H]1F`: the “viability change, negative = cytotoxic” value was 1.54% [at 42.5 µM]. Take `CC(C)CCCCCOC(=O)CCCCC(=O)OCCCCCC(C)C`: the “viability change, negative = cytotoxic” value is -1.42%. Same read-out and setting: the value for `CO[Si](C)(OC)OC` was 2.12%; that for `CC(C)(O)c1ccccc1CC[C@@H](SCC1(CC(=O)O)CC1)c1cccc(/C=C/c2ccc3ccc(Cl)cc3n2)c1` was 8.07% [at 42.5 µM]; that for `CCCCCCCCCCCC(=O)[O][Sn]([CH2]CCC)([CH2]CCC)[O]C(=O)CCCCCCCCCCC` was -5.78% [at 42.5 µM]. For `CCC(=O)Oc1ccc(/C(CC)=C(\CC)c2ccc(OC(=O)CC)cc2)cc1`, the “viability change, negative = cytotoxic” value is -6.11%. For `Cc1ccc(S)cc1`, the “viability change, negative = cytotoxic” value is 9.62%.

With `CCCCC/C(=C\c1ccccc1)CO`, the “viability change, negative = cytotoxic” value is -4.85%. Regarding `CN(C(=O)C(Cl)Cl)c1ccc(OC(=O)c2ccco2)cc1`, the “viability change, negative = cytotoxic” value is 5.33% [at 42.5 µM].

For the origin of these results see PubChem BioAssay (Tox21).
